The results in this text go back to PubChem BioAssay AID489028 (Sanford-Burnham Center for Chemical Genomics, 2010).

Out of some 10,000 compounds screened, about 5,600 (56%) were called active. So high a share suggests a set chosen from earlier hits. Only a sample is shown. A number with no mark means an inactive call. Rule as the data show it: active = inhibition above about 40%; inactive = the rest.

In this test the target is Protein Mdm4 (Homo sapiens) + E3 ubiquitin-protein ligase Mdm2 (Homo sapiens) (UniProt O15151+Q00987). Nature of the test: inhibition of human Mdm2/MdmX pairing – luminescence, single concentration, confirmation (AID 489028). As to conditions: Mdm2-MdmX binding, luminescent assay; at 8 µM; hits give high values.
Protein Mdm4 (Homo sapiens) + E3 ubiquitin-protein ligase Mdm2 (Homo sapiens), sequence (O15151 whole entry, looked up): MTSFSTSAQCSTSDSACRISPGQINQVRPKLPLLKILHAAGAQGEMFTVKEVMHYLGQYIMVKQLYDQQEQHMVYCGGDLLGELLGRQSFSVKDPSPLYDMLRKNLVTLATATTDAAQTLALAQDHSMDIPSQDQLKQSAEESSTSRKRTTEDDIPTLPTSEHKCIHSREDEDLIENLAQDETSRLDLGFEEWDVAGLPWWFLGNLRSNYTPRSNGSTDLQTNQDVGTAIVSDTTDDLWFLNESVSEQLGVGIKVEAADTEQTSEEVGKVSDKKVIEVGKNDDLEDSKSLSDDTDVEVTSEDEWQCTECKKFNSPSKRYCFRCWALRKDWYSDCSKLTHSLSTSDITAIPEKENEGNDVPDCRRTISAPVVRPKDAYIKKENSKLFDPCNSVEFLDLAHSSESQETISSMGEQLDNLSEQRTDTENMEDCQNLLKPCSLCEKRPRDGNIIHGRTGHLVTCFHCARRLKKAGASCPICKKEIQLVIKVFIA
Protein Mdm4 (Homo sapiens) + E3 ubiquitin-protein ligase Mdm2 (Homo sapiens), sequence (Q00987 whole entry, looked up): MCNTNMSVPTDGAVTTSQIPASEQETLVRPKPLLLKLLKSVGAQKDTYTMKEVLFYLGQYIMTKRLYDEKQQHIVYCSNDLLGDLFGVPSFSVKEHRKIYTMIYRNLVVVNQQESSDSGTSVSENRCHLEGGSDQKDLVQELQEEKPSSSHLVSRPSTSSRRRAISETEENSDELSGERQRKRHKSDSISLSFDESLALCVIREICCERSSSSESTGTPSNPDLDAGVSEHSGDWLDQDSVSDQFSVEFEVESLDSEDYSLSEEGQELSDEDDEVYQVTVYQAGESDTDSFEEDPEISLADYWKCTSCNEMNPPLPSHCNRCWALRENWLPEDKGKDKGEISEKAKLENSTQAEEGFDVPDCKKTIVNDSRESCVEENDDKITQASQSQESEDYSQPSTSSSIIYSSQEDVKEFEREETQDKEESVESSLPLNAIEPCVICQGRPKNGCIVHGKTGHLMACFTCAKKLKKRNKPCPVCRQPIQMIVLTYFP
Turning to `O=[N+]([O-])c1cc(S(=O)(=O)Nc2cccc(Cl)c2)ccc1N=Nc1c(O)[nH]c2ccccc12`, the inhibition was 5.3%. Under `O=C(CSc1nc2ccccc2c(=O)[nH]1)Nc1nc(-c2ccc(Br)cc2)cs1` stands 47.8% (active); under `CCN1CCN(c2nc(Nc3cc(OC)ccc3OC)nc(Nc3cc(OC)ccc3OC)n2)CC1`, 12.1%; under `O=C(Nc1nnc(-c2ccccc2F)s1)c1ccccc1F`, -82.2%. On to `C[C@@H](NC(=O)OC(C)(C)C)c1nnc(S(=O)(=O)Cc2ccccc2)o1`, for which the inhibition was 54% (active). For the compound `O=C(Cc1csc(Nc2nc(=S)[nH]c3ccccc23)n1)NCCCN1CCN(c2cccc(Cl)c2)CC1`, the inhibition was 5%. On to `CCCn1nc(C(=O)Nc2ccc3nc(C)sc3c2)c2ccccc2c1=O`, for which the inhibition is 24.9%. `NS(=O)(=O)c1ccc(N=Nc2c(O)[nH]c3ccc(Br)cc23)cc1`: the inhibition is 42.6% (active). In the case of `COc1cc(C(=O)NCc2nnc(SCC(=O)Nc3nc4ccc(C)cc4s3)o2)cc(OC)c1OC`, the inhibition was -0.1%. Take `COc1ccc(C(C[N+](=O)[O-])n2nc(C)cc2C)cc1` (configuration not stated): the inhibition is 9.85%. Consider `CN(c1ccc2nc3ccccc3c(=O)n2n1)C1CCCCC1`, for which the inhibition was 89.9% (active).

Take `CCN(CC)CCC(c1ccc2c(c1)OCO2)c1c(OC)cc(OC)c2c(-c3ccccc3)cc(=O)oc12` (configuration not stated): the inhibition was 29.8%.

In the case of `COc1ccc(CN2CN(C(C)C)CSC2=S)cc1`, the inhibition is -10.1%. Turning to `COc1cccc(CNCCc2c[nH]c3ccccc23)c1OCc1ccccc1F`, the inhibition was 45.4% (active).

In the case of `CCc1ccc(N(CC)c2ncnc3nc[nH]c23)cc1`, the inhibition is 52.4% (active). As to `Cc1ccc(N(Cc2cc(=O)[nH]c3ccccc23)C(=O)CCl)cc1`, the inhibition is 74.9% (active).

Take `N#Cc1ccc(C(=O)Nc2nc(-c3cccs3)c(C(=O)C(F)(F)F)s2)cc1`: the inhibition is 86.9% (active). As for `C=CCC[C@@H](Cc1ccc(F)cc1)C(=O)O[C@H](CNC(=O)[C@H](CC=C)CC(=O)N(CCO)Cc1ccccc1)c1ccccc1`, the inhibition was 12.4%. `Cc1cccc(NC(=O)c2nc(S(=O)(=O)Cc3ccccc3)ncc2Cl)c1`: the inhibition is 95.2% (active). Consider `Nc1nc(CC(=O)CSc2ccc(Cl)cc2)nc(Nc2ccc(F)cc2)n1`, for which the inhibition was 71% (active). Next, `FC(F)(F)c1nnc2c3ccccc3c(Cl)nn12`: 47% (active). Next, `O=C(/C=C/c1ccc(Cl)cc1)Nc1ccc(Br)cn1`: 13.2%. Under `O=C(CCl)Nc1cccc(CP(=O)(c2ccccc2)c2ccccc2)c1` stands 93.8% (active); under `O=[N+]([O-])c1ccc(Oc2ccc(F)cc2Br)c2ccncc12`, 53.5% (active); under `COc1cc(NC(=O)c2cncc(-c3ccc(C#N)cc3)c2)cc(C(=O)Nc2cccc(C(F)(F)F)c2)c1`, 55.5% (active). Take `CCOC(=O)c1c(NC(=O)c2ccc(S(=O)(=O)N(C)CC3CCCO3)cc2)sc2c1CC(C)(C)NC2(C)C` (configuration not stated): the inhibition was 47.1% (active).

For `CC[C@]1(C(=O)OC)[C@H]2C(=O)N(Cc3ccccc3)C(=O)[C@H]2[C@H]2CN=C(SCc3ccc(C#N)cc3)N21`, the inhibition is 98.8% (active). Take `Cc1ccccc1C(CC(=O)c1cccs1)C(C#N)C#N` (configuration not stated): the inhibition is 54.7% (active). As to `Cc1cccc(-c2oc3ccc(-c4ccc5c(c4)OCO5)cc3c2C#Cc2cncn2C)c1`, the inhibition is 30.1%. Consider `O=C(c1ccc(Cl)cc1)N1N=C(c2ccccn2)CC1(O)C(F)(F)F` (configuration not stated), for which the inhibition was 15.9%. Regarding `O=C(NC(=S)Nc1ccc2oc(=O)ccc2c1)c1ccc(-c2cccc(Cl)c2Cl)o1`, the inhibition is 34.5%. In the case of `CCCc1ccc(OCC(=O)NNC(=S)NC(=O)c2ccco2)cc1`, the inhibition is 23.9%. Next, `Oc1ccccc1N1CCN(c2ncnc3sc(-c4ccccc4)cc23)CC1`: 58% (active). Turning to `O=C(CN1C(=O)c2ccccc2S1(=O)=O)N1CCc2ccccc21`, the inhibition was 53% (active).

As to `Oc1c(CN2CCCC2)cc(COCc2ccccc2)c2cccnc12`, the inhibition was 66% (active). `COc1ccc(C(=O)NC2CCCc3c2cnn3-c2cccc(C)c2C)c(OC)n1` (configuration not stated): the inhibition was 94.8% (active). As to `O=C(Cn1nnc(-c2ccccc2)n1)N/N=C/c1ccc(-c2ccc(Cl)cc2)o1`, the inhibition is 55.2% (active). With `CS(=O)(=O)c1ccc(-c2nnn(CC(=O)Nc3ccc4c(c3)OCCO4)n2)cc1`, the inhibition was -2.65%. Next, `Oc1cccc(/C=N/Nc2ccc(Cl)nn2)c1O`: 61.2% (active); `CC(=O)Nc1nc(C)c(-c2csc(Nc3ccc(S(N)(=O)=O)cc3)n2)s1`: 44.5% (active); `COc1ccc(-c2nnc(SC(=O)N3c4ccccc4Sc4ccccc43)o2)cc1`: 31.4%. In the case of `COc1ccccc1C(=O)NC(=S)NC12CC3CC(CC(C3)C1)C2`, the inhibition was 21.8%. Next, `CCOC(=O)N1CCN(C(=O)c2ccc(S(=O)(=O)c3ccc(C)cc3)c(NC(C)=O)c2)CC1`: 8.65%; `Cc1nnnn1/C(=C\c1ccccc1)C(=O)OCC(=O)N1CC2(C)CC1CC(C)(C)C2` (configuration not stated): 47.9% (active); `CCn1c(/C=C/Nc2ccccc2)[n+](CC)c2ccc(C(=O)OCC(F)(F)F)cc21`: 13.1%.

On to `Cc1cc(NC(=O)/C=C/C(=O)N(c2ccccc2C)C(C(=O)NC2CCCC2)c2ccc(F)cc2)no1` (configuration not stated), for which the inhibition is 70% (active). For `Cc1cc(C)nc(S/C=C/C(=O)c2ccccc2)n1`, the inhibition is 32.4%.

With `CCOc1ccc(-c2cc(C(=O)N/N=C/c3ccc(O)cc3)c3ccccc3n2)cc1`, the inhibition was 76.8% (active).

Regarding `CCOc1ccc(-n2c(O)c(/C=N/Nc3nc(C)cc(C)n3)c3ccccc3c2=O)cc1`, the inhibition is 35.1%. With `CCc1ccc(-c2cc3c(=O)n(CC(=O)NCCCN4CCN(Cc5ccccc5)CC4)nc(C)n3n2)cc1`, the inhibition is 55.5% (active). Regarding `Cc1ccc(-c2nn(C(C)(C)C)c3ncnc(N)c23)cc1`, the inhibition was 67% (active).

In the case of `COc1ccc(CC(=O)N/N=C(\C)c2ccccn2)cc1`, the inhibition is 14.6%. For the compound `Oc1ccc(N=Nc2nccs2)c(O)c1`, the inhibition was 35%. As for `Cc1ccc(-n2[nH]c(C)c(/C=N/NC(=O)c3cccc([N+](=O)[O-])c3)c2=O)cc1C`, the inhibition was 82.2% (active).

In the case of `O=c1oc2ccccc2cc1-c1cn(-c2ccccc2)c(=S)[nH]1`, the inhibition is 96.2% (active).

As to `COc1ccc(Br)cc1C(=O)NC(=S)Nc1cc(-c2nc3ccccc3[nH]2)ccc1C`, the inhibition was 16.8%. As for `Cc1cc(C(=O)NC2CCCc3c2cnn3-c2cccc(C)c2C)c(C)o1` (configuration not stated), the inhibition is 61.6% (active).

Take `CC12CCC(C(=O)N(NC(=O)c3ccccc3O)C1=O)C2(C)C` (configuration not stated): the inhibition was 11.2%. Take `Cc1cccc(Nc2nc3c(S(=O)(=O)c4ccccc4)nnn3c3ccccc23)c1C`: the inhibition is 48.2% (active). Take `Cc1cccc(CN2CCC(CNC(=O)Nc3ccc(F)c(Cl)c3)CC2)c1`: the inhibition is 36%.

With `COc1ccccc1N(CC(=O)N/N=C(\C)c1ccccc1O)S(=O)(=O)c1ccc(C)cc1`, the inhibition is 60.6% (active).

For `Cc1ccc(NC(=S)NC(NC(=O)Cc2cccc3ccccc23)C(Cl)(Cl)Cl)cc1` (configuration not stated), the inhibition is 11.2%.

`O=C(CCCN1C(=O)/C(=C\c2ccco2)SC1=S)Nc1cccc2ccccc12`: the inhibition was 94.5% (active). For `CCOc1cc(C(=O)N2CCc3cc(OC)c(OC)cc3C2)ccc1OC(F)F`, the inhibition was 56.4% (active). Regarding `Cc1noc(C)c1-c1ccc2ncnc(NC(C)c3ccco3)c2c1` (configuration not stated), the inhibition was 46.5% (active). With `COC(=O)c1ccc(NC(=O)c2cc(Cl)ccc2OC)cc1`, the inhibition was 3.8%.

Regarding `COc1ccc(Nc2oc(-c3ccccc3Cl)nc2C#N)cc1`, the inhibition was 42.7% (active). With `O=C(Nc1ccc(C(=O)N2CCOCC2)cc1)Nc1cccc(C(F)(F)F)c1`, the inhibition was 70.3% (active).

Consider `COC(=O)CCNc1ccc2c(c1)OCCO2`, for which the inhibition was 50.1% (active).

Turning to `Cc1cc(Nc2cc(N3CCN(C)CC3)nc(Sc3ccc(NC(=O)C4CC4)cc3)n2)n[nH]1`, the inhibition is 82% (active). Next, `O=C(NCCN1CCOCC1)c1ccc(/C=C2\Sc3ccccc3N(Cc3ccc(F)cc3)C2=O)cc1`: 11.8%. Under `Cc1cc(=O)oc2cc(OCC3CC(c4ccccc4Cl)=NO3)ccc12` (configuration not stated) stands 47.2% (active). With `Brc1ccc2ncnc(NCc3cccnc3)c2c1`, the inhibition is 68.7% (active). Next, `CCCCNC(=O)C(C)N(CCN(C)C)C(=O)CCCN1C(=O)NC(c2ccc(Cl)cc2)C(C(=O)OCc2ccccc2)=C1C` (configuration not stated): 15.1%; `CCC1CCCCN1CCCNC(=O)c1cc2c(Cl)nc3ccccc3c2s1` (configuration not stated): 26%. For the compound `CCc1nc2sc3c(Cl)ncnc3c2c2c1CCCC2`, the inhibition was 14.9%. `CCCCn1c(-c2cccc(C)c2)nc2cc3[nH]c(=O)c(C(C)C)nc3cc21`: the inhibition is 38%.

As for `CCOC(=O)C1=C(NC(=S)NC(=O)c2ccccc2)c2ccccc2CC1(C)C`, the inhibition is 28.8%. Turning to `COc1cc(/C=C2\Oc3ccc(C#Cc4ccc(O)cc4)cc3C2=O)cc(OC)c1`, the inhibition is 33.2%. For the compound `CCC(C)N1C(=O)S/C(=C/c2ccc(Sc3nc4ccccc4[nH]3)o2)C1=O` (configuration not stated), the inhibition is 23.9%.

`O=C1NC(Nc2nc3ccccc3s2)(C(F)(F)F)C(=O)N1C1CCCCC1` (configuration not stated): the inhibition was 62.5% (active). As for `CCOc1cc(NC(=O)c2ccco2)c(OCC)cc1NC(=O)COc1ccccc1`, the inhibition is 25.9%. Next, `Cc1ccc(-c2csc(NC3OC(=O)c4ccccc43)n2)cc1` (configuration not stated): 76% (active); `C/C(=N\NC(=O)c1ccccc1F)c1ccccn1`: 41.9% (active). With `CN1CCN(c2ccccc2NC(=O)COc2ccc(C3CCCCC3)cc2)CC1`, the inhibition was 20%. Turning to `COc1ccc(-c2ccc(Nc3ccc(S(=O)(=O)N4CCCC4)cc3)nn2)cc1OC`, the inhibition was 53.5% (active). On to `CCNS(=O)(=O)c1ccc(NC(=O)Nc2cccc(C(F)(F)F)c2)cc1`, for which the inhibition is 42.4% (active).
